According to PubChem BioAssay AID2061318 (National Center for Advancing Translational Sciences (NCATS), 2025):
Records with an inconclusive call do not appear. Activity calls are given as the source filed them. The call rests on the fitted dose curve; in most records, active means well fitted inhibition curve with a large enough effect; inconclusive means small, poorly fitted or top-dose-only effect; inactive means flat fitted curve, though single readings scatter.

Test: Identification of antibody-drug conjugate (ADC) payloads which are substrates of ATP-binding cassette drug efflux transporters: ABCB1-HEK293-MDR-19 cell line
Details: HEK293 ABCB1 (MDR-19) viability, CellTiter-Glo, 48 h
Text: Antibody-drug conjugates (ADCs) feature an antibody recognizing a specific protein joined to a potent toxic payload. Numerous antibody-drug conjugates have received FDA approval; however, clinical resistance arises. Resistance mechanisms include decreased expression or mutation of the antibody target, impaired payload release, or increased expression of ATP-binding cassette (ABC) efflux transporters associated with multidrug resistance. We therefore sought to characterize the interaction of ABC multidrug transporters with ADC payloads. We performed a high-throughput screen with 27 common ADC payloads using cells lines expressing ABC transporters P-glycoprotein (P-gp, encoded by ABCB1) or ABCG2 (encoded by ABCG2). Confirmatory assays were also performed using cells transfected to express P-gp, ABCG2, or MRP1 (encoded by ABCC1). Several commonly used ADC payloads were substrates of P-gp, including calicheamicin gamma1, monomethyl auristatin E, DM1, and DM4. All the pyrrolobenzodiazepines tested - SJG136, SGD-1882, SG2057, and SG3199 - were substrates of P-gp, ABCG2, and MRP1. […] These findings highlight the risk of transporter-mediated resistance with certain ADC payloads and underscore the importance of selecting payloads that evade ABC transporter recognition in future ADC development.
HEK-293 cells were transfected with empty vector (pcDNA) or vector containing the human ABCB1 (MDR-19), ABCG2 (R-5), or ABCC1 gene (MRP1) and were maintained in EMEM with 2 mg/mL G418 added to maintain transporter expression. The HeLa derivative KB-3-1 and the P-gp overexpressing KB-8-5-11 subline were maintained in DMEM; KB-8-5-11 additionally received 100 ng/mL colchicine. H460 parental cells were obtained from the Division of Cancer Treatment and Diagnosis Tumor Repository, National Cancer Institute at Frederick, MD and were cultured in RPMI. The ABCG2 expressing subline H460 MX20 was generated by selecting H460 cells in 20 nM mitoxantrone. Media in all cases was supplemented with 10% FBS and 1% penicillin-streptomycin. We explored 27 common ADC payloads, in two orthogonal, paired cell line sets-a drug selected and transfected set for each transporter--to identify substrates of the ABC transporters P-gp and ABCG2. Compounds were sourced from Levena Biopharma (San Diego, CA), Selleck Chem (Houston, TX), ChemieTek (Indianapolis, IN), or Microsource Discovery Systems (Gaylordsville, CT). Screening was performed as previously described. Briefly, cells were plated at a density of 500 cells/well in 1536 well plates with compounds added using a 1536-head pin tool (Kalypsys, San Diego CA). Cells were incubated with cytotoxic drugs and processed with CellTiter Glo reagent (Promega, Madison, WI) to determine viability after 48 hours. P-gp substrates were identified by comparing compound activity between paired sets of low-expressing (sensitive) and over-expressing (resistant) cell lines.

| SMILES | Potency |
| --- | --- |
| COc1cccc2c1C(=O)c1c(O)c3c(c(O)c1C2=O)C[C@@](O)(C(=O)CO)CC3OC1CC(N2CCOC(OC)C2)C(O)C(C)O1 (stereo partly specified) | 1.7 nM (active) |
| COc1cc2cc(C(=O)N3C[C@@H](CCl)c4c3cc(O)c3ccccc43)[nH]c2c(OC)c1OC | 1.2 nM (active) |
| CC[C@@]1(O)C(=O)OCc2c1cc1n(c2=O)Cc2cc3ccccc3nc2-1 | 13.3 nM (active) |
| COc1cc2cc(c1Cl)N(C)C(=O)C[C@H](OC(=O)C(C)C)[C@]1(C)O[C@H]1[C@H](C)[C@@H]1C[C@@](O)(NC(=O)O1)[C@H](OC)C=CC=C(C)C2 | 14.9 nM (active) |
| COc1cc2cc(c1Cl)N(C)C(=O)C[C@H](OC(=O)[C@H](C)N(C)C(=O)CCS)[C@]1(C)OC1[C@H](C)C1C[C@@](O)(NC(=O)O1)[C@H](OC)/C=C/C=C(\C)C2 (stereo partly specified) | 298 nM (active) |
| CC[C@H](C)[C@@H]([C@@H](CC(=O)N1CCC[C@H]1[C@H](OC)[C@@H](C)C(=O)N[C@H](C)[C@@H](O)c1ccccc1)OC)N(C)C(=O)[C@@H](NC(=O)[C@H](C(C)C)N(C)C)C(C)C | 66.6 nM (active) |
